Screening results as filed in PubChem BioAssay.
FMDV inh – antivirals against foot and mouth disease virus. FMDV antiviral cell-based qHTS. 410,000 compounds, 1.2% hits. Potency, µM (top dose mostly 57.9 µM), most hits filed as inhibitors; calls by dose curve; tested in HEK293T cells; note: read-out not given here; nearly all actives have a fitted effect of over 45% in size
SARS PLpro yeast – blocks SARS-CoV papain-like protease in a yeast assay. 330,000 compounds, 0.19% hits. S. cerevisiae expressing SARS-CoV PLpro, growth rescue. AID 485353. Potency, µM (highest dose often 32.9 µM), actives largely listed as activators; calls by dose curve; note: nearly all actives have a fitted effect of over 55% in size
HCMV antiviral – blocks human cytomegalovirus replication. HFF cells, HCMV-luciferase reporter, 72 h; hits give low values. activity change, negative = inhibition, % at 57.5 µM. 410,000 compounds, 4.5% hits. AID 1259415; in the data active = activity change below about -60%; inconclusive = no clear call, values can overlap the other calls; inactive = above about -39%
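Human foreskin fibroblasts infected with luciferase-reporter HCMV at MOI 1 PFU/cell, compounds at two doses. Luciferase measured 72 h post infection; normalized to buffer-only basal and Salinomycin (10uM) controls.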
MARV entry inh – Marburg virus entry inhibition; Marburg virus pseudotyped entry inhibition, cell reporter; Potency, µM (titrated, usually from 37.8 µM), actives largely listed as inhibitors; 300,000 compounds, 1.8% hits; calls by dose curve; tested in HEK293 cells
LASV entry inh – inhibitors of Lassa virus binding or cell entry; Lassa virus pseudotype entry inhibition, cell reporter; Potency, µM (highest dose often 37.9 µM), usual class: inhibitors; 300,000 compounds, 1.2% hits; calls by dose curve; tested in HEK293 cells; note: nearly all actives have a fitted effect of over 50% in size
HCV inhibitor – HCV inhibition | Huh7.5.1 HCVcc-Cre infection, luciferase reporter, 44 h | Potency, µM (doses to about 41.8 µM), actives largely listed as inhibitors | 340,000 compounds, 3.4% hits; active = well fitted inhibition curve with a large enough effect; inconclusive = small, poorly fitted or top-dose-only effect, or another doubt; inactive = no such curve, though single readings can be large or run the other way
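1,000 cells/well; 4 h culture; + compound; + HCVcc-Cre (~0.5 moi); 44 h; luciferase substrate, RT 15 min; read 15 sec.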
Each line names hits and unclear results; the compound was inactive in the other large screens; ! = not confirmed by another sample. Most compounds without a hit are left out; they make up all but 8% or so of the library.

CCOc1ccc(-c2c(C)nn3c(C)c(C(=O)NCCc4ccc(C)cc4)cnc23)cc1OCC	FMDV inh inconclusive, LASV entry inh inconclusive (no result: SARS PLpro yeast, MARV entry inh, HCV inhibitor)
[O-][N+]1=c2ccc(Nc3ccccc3)cc2=NC12CCCCC2	HCMV antiviral inconclusive, MARV entry inh 2.2µM, LASV entry inh inconclusive, HCV inhibitor inconclusive
COC(=O)C1=C(C)NC(C)=C(C(=O)OCCN(C)Cc2ccccc2)C1c1cccc([N+](=O)[O-])c1 (stereo unspecified)	FMDV inh inconclusive, MARV entry inh 16µM, LASV entry inh 7.3µM!
CN(Cc1ccccc1)C(=O)c1ccc(NC(=O)Cc2ccc(NC(=O)C3CCN(C(=O)CCc4ccccc4)CC3)cc2)cc1	HCMV antiviral -88.6, HCV inhibitor inconclusive (no result: SARS PLpro yeast, MARV entry inh, LASV entry inh)
COc1cc(OC)c(C(=O)Nc2cc(Cl)ccc2-n2cncn2)cc1OC	HCV inhibitor 13µM
CCCC(=O)NC(NC(=S)Nc1ccc(N=Nc2ccccc2)cc1)C(Cl)(Cl)Cl (stereo unspecified)	FMDV inh inconclusive, HCMV antiviral -70, MARV entry inh inconclusive, LASV entry inh inconclusive, HCV inhibitor 10µM
Cc1[nH]c2ccccc2c1C1(O)C(=O)N(Cc2ccc(Cl)cc2)c2ccccc21 (stereo unspecified)	HCMV antiviral -99, LASV entry inh inconclusive (no result: SARS PLpro yeast, HCV inhibitor)
CCOC(=O)C1CCN(c2c(C(=O)c3ccc(OCC)cc3)cnc3ccc(OC)cc23)CC1	FMDV inh inconclusive, MARV entry inh inconclusive (no result: SARS PLpro yeast, LASV entry inh, HCV inhibitor)
CCCNC(=O)c1ccc(SCC(=O)N(CC)CC)c([N+](=O)[O-])c1	HCMV antiviral -67, HCV inhibitor inconclusive
CCOc1ccc(NC(=O)c2ccc(CNc3c(N4CCCC4)c(=O)c3=O)cc2)cc1	none (no result: MARV entry inh, LASV entry inh)
CCOC(=O)c1cnc2ccc(C)cc2c1Nc1ccc(N2CCOCC2)cc1	MARV entry inh inconclusive, LASV entry inh inconclusive, HCV inhibitor inconclusive
CCOC(=O)Nc1ccc2c(c1)N(C(=O)CN1CCN(C)CC1)c1ccccc1CC2	none (no result: MARV entry inh, LASV entry inh)
CCN1CCc2c(sc(NC(=O)c3ccc(S(=O)(=O)N4CCCCCC4)cc3)c2C(=O)NC)C1	MARV entry inh inconclusive, HCV inhibitor inconclusive
COc1cc(/C=N/N=C2/NC(=O)C(c3ccccc3)S2)ccc1O (stereo unspecified)	HCMV antiviral -65, LASV entry inh 4.5µM
CN(Cc1ccccc1)C(=O)c1cccc(NC(=O)Cc2cccc([N+](=O)[O-])c2)c1	FMDV inh inconclusive, HCMV antiviral inconclusive, HCV inhibitor 2.82µM (no result: MARV entry inh, LASV entry inh)
O=C(C1CCCN(S(=O)(=O)c2cccc3nsnc23)C1)N1CCc2ccccc2C1 (stereo unspecified)	FMDV inh 25µM, LASV entry inh inconclusive, HCV inhibitor inconclusive
CC(=O)c1cc(C(=O)N2CCCC(CCC(=O)N(C)CCc3ccccn3)C2)cs1 (stereo unspecified)	HCMV antiviral -66.5
O=C1CN(C(=O)/C=C/c2cccc(Cl)c2)c2ccccc2N1	MARV entry inh inconclusive, LASV entry inh inconclusive, HCV inhibitor 14µM
CCCCNC(=O)NS(=O)(=O)c1ccc(NC(=O)C(NC(N)=O)C(C)CC)cc1 (stereo unspecified)	none
COc1ccc2cc(CNCc3ccccc3C(F)(F)F)c(N3CCCC(CO)C3)nc2c1 (stereo unspecified)	none (no result: SARS PLpro yeast, HCMV antiviral, MARV entry inh, LASV entry inh, HCV inhibitor)
Cc1cc(NC(=O)COc2c(C)cccc2C)no1	none
Fc1ccc(CNC(=S)Nc2ccc(Cl)cc2)cc1	SARS PLpro yeast inconclusive, HCMV antiviral inconclusive
COc1cc(/C=C/c2ccc3cccc([N+](=O)[O-])c3n2)ccc1OCC(=O)O	none (no result: MARV entry inh, LASV entry inh)
O=C(Nc1ncc2c(n1)-c1ccccc1CC2)C1CC1	LASV entry inh inconclusive, HCV inhibitor inconclusive
COC(=O)c1c(NC(=O)C2CC2)sc2c1CCCC2	HCV inhibitor 10µM (no result: MARV entry inh, LASV entry inh)
CC(C)Nc1ncnc2c1ncn2[C@H]1CN(Cc2ccc3c(c2)OCO3)C[C@@H](CO)O1	none (no result: SARS PLpro yeast, MARV entry inh, LASV entry inh, HCV inhibitor)
CCOc1c(Cl)cc(C(=O)NCCN2CCCCC2)cc1Cl	MARV entry inh inconclusive, HCV inhibitor 10µM
CCOC(=O)c1c(C)oc2ncnc(Nc3ccc(OC)c(OC)c3)c12	none (no result: SARS PLpro yeast, MARV entry inh, HCV inhibitor)
COC(=O)C(NC(=O)OCc1ccccc1)(c1ccc(Cl)cc1)C(Nc1ccccc1)c1ccccc1 (stereo unspecified)	none (no result: FMDV inh, SARS PLpro yeast, MARV entry inh, LASV entry inh, HCV inhibitor)
COc1ccc(NC(=O)c2nc[nH]c2C(=O)N2CCN(c3ccccc3)CC2)cc1	HCMV antiviral -72 (no result: MARV entry inh, LASV entry inh)
CC(C)(C)n1nnnc1C(c1ccccc1)N1CCN(C(=O)c2ccco2)CC1 (stereo unspecified)	HCMV antiviral inconclusive (no result: SARS PLpro yeast, MARV entry inh, LASV entry inh, HCV inhibitor)
Cc1cc(NC(=O)CS(=O)(=O)c2cn(Cc3cccc(F)c3)c3ccccc23)no1	FMDV inh 40µM, MARV entry inh inconclusive, LASV entry inh inconclusive, HCV inhibitor inconclusive
O=c1[nH]c2ccsc2c(=O)n1CCO	none (no result: MARV entry inh, LASV entry inh)
COc1ccc(S(=O)(=O)c2cnc3ccc(OC)cc3c2N2CCC3(CC2)OCCO3)cc1	FMDV inh inconclusive, HCMV antiviral -74, MARV entry inh inconclusive, LASV entry inh inconclusive, HCV inhibitor inconclusive
O=C(C1CCN(Cc2ccccc2)CC1)N1CCN(C/C=C/c2ccccc2)CC1	FMDV inh inconclusive, MARV entry inh 14µM, LASV entry inh inconclusive, HCV inhibitor inconclusive
COc1ccc(C(C)NC(=O)CCc2ccccc2)cc1 (stereo unspecified)	none
O=C(/C=C\c1ccco1)Oc1cccc2cccnc12	MARV entry inh inconclusive, HCV inhibitor inconclusive
COC(=O)CCSc1cc(NCCOC(C)=O)c([N+](=O)[O-])c2nonc12	FMDV inh 35µM, MARV entry inh inconclusive, HCV inhibitor inconclusive
Cn1c2ccccc2c(=O)c2c(=O)n(C3CCCCC3)c(-c3cccs3)nc21	HCMV antiviral inconclusive, HCV inhibitor 10µM
Cc1ccc(C)c(NC(=O)Cc2coc3cc(C)cc(C)c23)c1	MARV entry inh inconclusive (no result: SARS PLpro yeast, HCV inhibitor)
COc1ccc(-c2ccc(C(=O)N3CCc4c(cnc(C)c4CNS(=O)(=O)N(C)C)C3)o2)cc1	none (no result: SARS PLpro yeast, HCMV antiviral, MARV entry inh, LASV entry inh, HCV inhibitor)
Cn1cc(/C=N/n2cnc3scc(-c4ccc(Cl)cc4)c3c2=O)c2ccccc21	HCMV antiviral inconclusive, MARV entry inh inconclusive, LASV entry inh inconclusive, HCV inhibitor 5.6µM
O=C1/C(=C\c2ccc(Cl)c(Cl)c2)CN(C(=O)CCN2CCOCC2)C/C1=C/c1ccc(Cl)c(Cl)c1	FMDV inh 3.2µM, HCMV antiviral -102, MARV entry inh inconclusive, LASV entry inh inconclusive, HCV inhibitor inconclusive (no result: SARS PLpro yeast)
S=C(Nc1ccc(Cl)c(Cl)c1)NC1CCN(Cc2ccccc2)CC1	FMDV inh 14µM, HCMV antiviral -78, MARV entry inh inconclusive, LASV entry inh inconclusive, HCV inhibitor 14µM
CCOC(=O)c1ccc(NC(=O)CSc2nnc(CCc3ccc(C)o3)n2-c2ccccc2)cc1	HCV inhibitor 10µM
COc1ccc(CCC(=O)NNC(=O)Nc2ccc(C(C)=O)cc2)cc1	LASV entry inh 0.71µM
CC1=Nc2cc(C(=O)NCCCN3CCOCC3)ccc2Sc2c(C)ccc(C)c21	HCMV antiviral -68, MARV entry inh inconclusive, LASV entry inh inconclusive, HCV inhibitor inconclusive
Cc1cc(NC(=O)CS(=O)(=O)c2cn(Cc3ccc(F)cc3)c3ccccc23)no1	FMDV inh inconclusive, HCV inhibitor inconclusive (no result: LASV entry inh)
Cc1cc(/C=C(\C#N)C(=O)NC2CC2)c(C)[nH]1	MARV entry inh inconclusive, LASV entry inh inconclusive
